Laboratory results reported in the supplement of paper PMC11732987, “Enantioselective OTUD7B fragment discovery through chemoproteomics screening and high-throughput optimisation” (Communications Chemistry, 2025).

Experiments:
Test in all cases: log2 ratio of Biotin-Ahx-Ub-VS probe labelling (fragment/DMSO); higher = less target engagement (more negative = stronger competition), active = hit call of the paper (q ≤ 0.05, log2 ratio ≤ -1)
Conditions in all cases: compound concentration: 200 uM; treatment time: 3 h
[1] = molecular target: T1, USP19 (UniProt O94966)
T1 sequence (whole entry): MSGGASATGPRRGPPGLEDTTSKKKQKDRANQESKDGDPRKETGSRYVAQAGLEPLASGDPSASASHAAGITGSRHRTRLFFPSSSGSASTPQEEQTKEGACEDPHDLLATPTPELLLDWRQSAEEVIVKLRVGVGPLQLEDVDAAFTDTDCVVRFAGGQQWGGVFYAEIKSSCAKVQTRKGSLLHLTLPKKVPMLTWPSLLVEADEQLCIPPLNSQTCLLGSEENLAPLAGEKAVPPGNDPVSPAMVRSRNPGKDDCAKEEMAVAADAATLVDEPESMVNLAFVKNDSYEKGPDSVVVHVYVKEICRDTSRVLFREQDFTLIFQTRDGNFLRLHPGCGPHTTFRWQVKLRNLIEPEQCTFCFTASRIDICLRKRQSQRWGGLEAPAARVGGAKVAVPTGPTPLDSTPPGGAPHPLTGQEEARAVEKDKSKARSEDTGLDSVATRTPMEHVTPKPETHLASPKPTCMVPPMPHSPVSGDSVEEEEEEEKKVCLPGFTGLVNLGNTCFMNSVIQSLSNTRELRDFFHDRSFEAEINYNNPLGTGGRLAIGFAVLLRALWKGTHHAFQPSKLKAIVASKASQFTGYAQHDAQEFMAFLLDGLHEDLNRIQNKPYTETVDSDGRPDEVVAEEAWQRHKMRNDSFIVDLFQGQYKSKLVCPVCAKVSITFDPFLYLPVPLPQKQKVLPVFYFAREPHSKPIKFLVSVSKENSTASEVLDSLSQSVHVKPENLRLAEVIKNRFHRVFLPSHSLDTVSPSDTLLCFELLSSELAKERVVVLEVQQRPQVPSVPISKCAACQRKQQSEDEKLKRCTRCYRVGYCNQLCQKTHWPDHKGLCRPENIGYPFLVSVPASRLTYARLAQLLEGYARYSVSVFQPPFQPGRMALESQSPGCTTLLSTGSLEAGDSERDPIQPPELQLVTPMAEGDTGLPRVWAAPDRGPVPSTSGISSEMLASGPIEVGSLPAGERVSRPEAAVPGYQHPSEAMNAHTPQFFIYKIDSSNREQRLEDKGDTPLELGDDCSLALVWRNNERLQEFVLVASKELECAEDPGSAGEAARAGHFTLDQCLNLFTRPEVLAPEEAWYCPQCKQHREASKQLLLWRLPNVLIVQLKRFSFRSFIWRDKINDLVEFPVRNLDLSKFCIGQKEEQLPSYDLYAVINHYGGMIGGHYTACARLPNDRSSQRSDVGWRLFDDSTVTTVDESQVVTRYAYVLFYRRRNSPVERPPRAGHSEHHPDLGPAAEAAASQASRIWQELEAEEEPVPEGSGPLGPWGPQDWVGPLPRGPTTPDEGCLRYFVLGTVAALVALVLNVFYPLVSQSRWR
Outline: (§1)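 Global-median-normalised Spectronaut label-free quantities were compared by unpaired t-test, and values are average log2 ratios of fragment over vehicle. Only proteins with ≥2 unique peptides were used. HEK293T lysate (495 µg per sample) was treated in triplicate with fragment at 200 µM or vehicle for 3 h and then with Biotin-Ahx-Ub-VS at 0.5 µM final for 1 h. Labelled DUBs were then NeutrAvidin-enriched, digested with LysC and trypsin, and run by diaPASEF LC-MS/MS.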

[2] = molecular target: T2, USP22 (UniProt Q9UPT9)
T2 sequence (whole entry): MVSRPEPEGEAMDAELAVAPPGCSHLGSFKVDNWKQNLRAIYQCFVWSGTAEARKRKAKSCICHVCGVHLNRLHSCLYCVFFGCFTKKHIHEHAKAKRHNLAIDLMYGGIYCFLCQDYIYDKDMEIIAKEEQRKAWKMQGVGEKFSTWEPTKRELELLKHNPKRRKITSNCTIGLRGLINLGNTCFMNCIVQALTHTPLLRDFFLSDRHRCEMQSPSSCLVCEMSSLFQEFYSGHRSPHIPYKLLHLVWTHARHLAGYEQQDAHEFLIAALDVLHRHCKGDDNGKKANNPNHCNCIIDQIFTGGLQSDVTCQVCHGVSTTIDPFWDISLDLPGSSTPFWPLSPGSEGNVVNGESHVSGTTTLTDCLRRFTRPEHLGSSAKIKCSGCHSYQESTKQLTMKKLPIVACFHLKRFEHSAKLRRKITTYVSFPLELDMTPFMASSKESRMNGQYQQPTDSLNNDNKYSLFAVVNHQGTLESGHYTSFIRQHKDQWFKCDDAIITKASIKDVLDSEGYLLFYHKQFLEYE
Outline: as §1

[3] = molecular target: USP24 (UniProt Q9UPU5)
Sequence of USP24 (Q9UPU5 whole entry): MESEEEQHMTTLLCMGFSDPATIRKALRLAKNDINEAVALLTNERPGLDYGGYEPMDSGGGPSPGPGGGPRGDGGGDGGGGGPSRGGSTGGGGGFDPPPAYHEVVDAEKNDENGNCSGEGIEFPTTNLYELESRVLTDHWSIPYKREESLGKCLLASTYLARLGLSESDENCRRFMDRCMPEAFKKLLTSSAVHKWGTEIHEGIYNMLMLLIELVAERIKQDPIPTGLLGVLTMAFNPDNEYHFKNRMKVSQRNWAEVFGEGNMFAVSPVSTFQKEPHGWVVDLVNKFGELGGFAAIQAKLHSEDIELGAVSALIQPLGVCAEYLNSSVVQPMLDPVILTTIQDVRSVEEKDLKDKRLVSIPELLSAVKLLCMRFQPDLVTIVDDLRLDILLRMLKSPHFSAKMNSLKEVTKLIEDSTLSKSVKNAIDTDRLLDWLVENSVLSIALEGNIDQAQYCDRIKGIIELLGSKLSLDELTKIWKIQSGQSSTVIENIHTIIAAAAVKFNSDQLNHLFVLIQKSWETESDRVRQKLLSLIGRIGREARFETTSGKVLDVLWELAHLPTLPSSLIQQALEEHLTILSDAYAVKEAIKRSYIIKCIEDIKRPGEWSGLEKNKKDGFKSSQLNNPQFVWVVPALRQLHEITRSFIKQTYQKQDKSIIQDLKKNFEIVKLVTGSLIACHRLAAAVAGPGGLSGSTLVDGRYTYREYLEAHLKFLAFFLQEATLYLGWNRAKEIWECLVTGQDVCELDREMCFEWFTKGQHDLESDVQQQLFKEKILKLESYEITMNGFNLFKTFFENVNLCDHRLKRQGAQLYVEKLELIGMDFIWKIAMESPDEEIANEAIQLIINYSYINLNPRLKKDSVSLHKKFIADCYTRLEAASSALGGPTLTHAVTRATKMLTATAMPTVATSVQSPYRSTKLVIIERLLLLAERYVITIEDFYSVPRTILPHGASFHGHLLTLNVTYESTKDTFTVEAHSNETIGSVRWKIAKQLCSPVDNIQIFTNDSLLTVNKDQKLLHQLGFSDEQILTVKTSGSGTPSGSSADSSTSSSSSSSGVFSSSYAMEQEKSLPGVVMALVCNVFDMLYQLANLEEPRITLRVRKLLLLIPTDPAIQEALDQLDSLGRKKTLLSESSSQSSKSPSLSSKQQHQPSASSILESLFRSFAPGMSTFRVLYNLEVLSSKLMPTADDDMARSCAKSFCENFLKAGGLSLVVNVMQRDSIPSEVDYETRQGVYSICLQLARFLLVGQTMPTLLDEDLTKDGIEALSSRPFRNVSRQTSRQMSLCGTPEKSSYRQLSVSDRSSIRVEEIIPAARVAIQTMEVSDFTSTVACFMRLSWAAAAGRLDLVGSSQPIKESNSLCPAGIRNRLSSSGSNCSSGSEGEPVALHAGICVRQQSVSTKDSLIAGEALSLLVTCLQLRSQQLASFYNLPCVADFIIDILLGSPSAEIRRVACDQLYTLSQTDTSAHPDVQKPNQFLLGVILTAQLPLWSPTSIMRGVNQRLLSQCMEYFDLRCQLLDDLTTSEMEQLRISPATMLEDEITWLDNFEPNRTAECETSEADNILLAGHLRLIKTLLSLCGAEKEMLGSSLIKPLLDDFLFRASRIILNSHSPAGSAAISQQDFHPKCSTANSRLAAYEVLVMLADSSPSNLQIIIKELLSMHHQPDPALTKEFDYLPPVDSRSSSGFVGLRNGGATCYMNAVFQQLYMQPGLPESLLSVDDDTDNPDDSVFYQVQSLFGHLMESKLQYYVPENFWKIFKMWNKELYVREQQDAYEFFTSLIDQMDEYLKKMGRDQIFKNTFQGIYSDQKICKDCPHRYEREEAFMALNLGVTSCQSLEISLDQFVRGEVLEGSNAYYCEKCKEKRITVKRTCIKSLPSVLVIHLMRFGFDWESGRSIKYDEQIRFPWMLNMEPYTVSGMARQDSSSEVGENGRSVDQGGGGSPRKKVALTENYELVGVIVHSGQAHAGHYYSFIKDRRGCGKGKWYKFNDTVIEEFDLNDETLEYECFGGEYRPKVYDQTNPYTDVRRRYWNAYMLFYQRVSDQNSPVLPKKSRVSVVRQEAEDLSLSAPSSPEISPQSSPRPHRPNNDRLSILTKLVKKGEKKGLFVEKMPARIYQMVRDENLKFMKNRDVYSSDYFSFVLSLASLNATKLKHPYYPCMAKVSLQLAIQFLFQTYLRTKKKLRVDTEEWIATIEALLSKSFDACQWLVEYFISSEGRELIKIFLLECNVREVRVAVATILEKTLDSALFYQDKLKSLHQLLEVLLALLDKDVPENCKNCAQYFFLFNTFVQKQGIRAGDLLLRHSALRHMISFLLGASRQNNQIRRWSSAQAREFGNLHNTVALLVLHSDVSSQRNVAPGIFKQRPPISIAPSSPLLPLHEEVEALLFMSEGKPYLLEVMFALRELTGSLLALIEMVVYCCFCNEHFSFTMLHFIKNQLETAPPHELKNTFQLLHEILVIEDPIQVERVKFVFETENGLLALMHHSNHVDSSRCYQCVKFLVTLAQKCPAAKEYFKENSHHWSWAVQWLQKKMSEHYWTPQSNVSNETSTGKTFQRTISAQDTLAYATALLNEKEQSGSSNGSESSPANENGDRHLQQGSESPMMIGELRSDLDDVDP
Outline: as §1

[4] = molecular target: T3, USP25 (UniProt Q9UHP3)
T3 sequence (whole entry): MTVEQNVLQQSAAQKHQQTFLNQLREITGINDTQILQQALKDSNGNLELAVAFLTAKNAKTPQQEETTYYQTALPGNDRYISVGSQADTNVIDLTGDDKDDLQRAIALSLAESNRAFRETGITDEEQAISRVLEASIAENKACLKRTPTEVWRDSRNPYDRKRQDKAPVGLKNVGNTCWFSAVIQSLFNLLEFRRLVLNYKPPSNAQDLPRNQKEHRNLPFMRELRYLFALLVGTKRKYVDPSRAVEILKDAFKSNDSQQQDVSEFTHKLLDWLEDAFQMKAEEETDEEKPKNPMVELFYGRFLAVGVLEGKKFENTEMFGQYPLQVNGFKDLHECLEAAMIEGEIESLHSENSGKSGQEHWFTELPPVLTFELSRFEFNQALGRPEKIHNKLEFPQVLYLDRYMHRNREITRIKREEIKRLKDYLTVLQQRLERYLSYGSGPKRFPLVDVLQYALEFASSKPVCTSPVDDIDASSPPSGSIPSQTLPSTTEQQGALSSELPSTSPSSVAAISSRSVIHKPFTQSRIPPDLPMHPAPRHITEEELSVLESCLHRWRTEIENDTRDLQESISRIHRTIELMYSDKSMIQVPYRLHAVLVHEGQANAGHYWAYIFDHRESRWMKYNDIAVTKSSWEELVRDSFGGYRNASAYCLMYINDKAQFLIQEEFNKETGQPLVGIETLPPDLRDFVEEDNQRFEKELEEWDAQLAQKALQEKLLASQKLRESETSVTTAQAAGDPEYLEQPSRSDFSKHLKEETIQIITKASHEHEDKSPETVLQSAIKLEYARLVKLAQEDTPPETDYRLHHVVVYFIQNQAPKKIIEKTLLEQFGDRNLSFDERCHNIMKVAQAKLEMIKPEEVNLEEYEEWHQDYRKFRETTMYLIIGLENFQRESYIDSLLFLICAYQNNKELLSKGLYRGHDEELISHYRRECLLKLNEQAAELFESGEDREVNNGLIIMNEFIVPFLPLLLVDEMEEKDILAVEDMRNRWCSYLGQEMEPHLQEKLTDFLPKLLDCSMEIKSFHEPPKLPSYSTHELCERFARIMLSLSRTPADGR
Outline: as §1

[5] = molecular target: T4, USP28 (UniProt Q96RU2)
T4 sequence (whole entry): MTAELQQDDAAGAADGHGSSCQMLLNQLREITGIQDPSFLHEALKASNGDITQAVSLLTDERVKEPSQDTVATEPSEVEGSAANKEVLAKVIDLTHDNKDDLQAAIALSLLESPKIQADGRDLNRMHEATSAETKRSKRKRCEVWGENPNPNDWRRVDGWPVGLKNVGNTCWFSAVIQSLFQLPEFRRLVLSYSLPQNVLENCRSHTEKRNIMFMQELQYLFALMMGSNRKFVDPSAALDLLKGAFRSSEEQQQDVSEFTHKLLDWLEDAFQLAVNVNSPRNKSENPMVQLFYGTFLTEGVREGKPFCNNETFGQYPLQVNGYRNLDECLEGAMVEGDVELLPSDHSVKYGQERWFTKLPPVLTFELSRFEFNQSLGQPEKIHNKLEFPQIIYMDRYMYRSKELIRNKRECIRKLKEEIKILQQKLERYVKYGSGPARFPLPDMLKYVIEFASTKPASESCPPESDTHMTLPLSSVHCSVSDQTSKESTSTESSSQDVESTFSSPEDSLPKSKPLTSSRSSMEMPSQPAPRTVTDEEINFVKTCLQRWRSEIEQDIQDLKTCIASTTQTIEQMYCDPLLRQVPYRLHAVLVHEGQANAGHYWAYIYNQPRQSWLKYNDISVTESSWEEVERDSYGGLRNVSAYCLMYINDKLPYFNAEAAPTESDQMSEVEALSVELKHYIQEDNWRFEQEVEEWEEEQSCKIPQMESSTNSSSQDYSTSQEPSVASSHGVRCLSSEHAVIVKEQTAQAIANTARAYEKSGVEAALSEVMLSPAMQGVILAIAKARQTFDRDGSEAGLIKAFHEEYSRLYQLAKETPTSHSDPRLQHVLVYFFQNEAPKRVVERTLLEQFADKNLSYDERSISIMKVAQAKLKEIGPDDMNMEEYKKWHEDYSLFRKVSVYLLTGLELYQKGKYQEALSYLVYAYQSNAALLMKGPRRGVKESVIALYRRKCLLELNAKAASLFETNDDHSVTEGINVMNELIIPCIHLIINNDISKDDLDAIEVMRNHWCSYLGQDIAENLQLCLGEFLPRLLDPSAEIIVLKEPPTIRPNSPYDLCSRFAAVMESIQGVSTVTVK
Outline: as §1

Measured: log2 ratio of Biotin-Ahx-Ub-VS probe labelling

CN(C)C(=O)c1ccc(CNC(=O)CCl)cc1
inactive: [1] 0.123 | [2] 0.0551 | [3] 0.117 | [4] -0.513 | [5] -0.359
